Ba/F3 V617F tox = reduced viability of JAK2V617F-dependent Ba/F3 cells, primary screen, JAK2V617F inhibitor project, cell-based, Ba/F3 EpoR-JAK2V617F, luminescence | AID 1446, 2008 | ATP luminescence | hit rate 1.1% among 220,000 | inhibition, % at 5.6 µM;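 active means inhibition above the campaign mean plus 3 SD over all tested compounds, cut at about 24% in these data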;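 further: cytokine-independent growth of Ba/F3 cells driven by EpoR plus mutant JAK2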
APP 5UTR inh = inhibitors of APP translation via 5'UTR reporter, primary screen, APP 5'UTR luciferase, SH-SY5Y cells; SH-SY5Y APP 5'UTR-luciferase reporter, luminescence; inhibition, % at 2 µM; hit rate 0.82% among 190,000;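 active means inhibition above a set limit, derived from the sample mean plus 3 SD, cut at about 45% in these data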
IEC-6 tox = cytotoxicity in IEC-6 intestinal epithelial cells, primary screen, cytotoxicity control for KLF5 inhibitor project, cell-based, luminescence | AID 1825, 2009 | hit rate 0.78% among 290,000 | inhibition, % at 5 µM | IEC-6 cytotoxicity, luminescence viability; in the data active means inhibition above about 22%
KLF5 inhibitor = KLF5 expression inhibitors, primary screen, DLD-1 cells, luminescence; DLD-1 KLF5 promoter-luciferase reporter; inhibition, % at 5 µM; hit rate 0.23% among 290,000;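 active means inhibition above a per-plate limit of that plate's mean compound inhibition plus 3 SD, cut at about 60% in these data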;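 further: higher means less KLF5 promoter-driven luciferase light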
BaF3 tox = parental Ba/F3 cell viability inhibition, counter-screen for JAK2V617F inhibitor project, murine pro-B, CellTiter-Glo luminescence; CellTiter-Glo ATP luminescence; inhibition, % at 5.6 µM; hit rate 1.1% among 220,000;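 active means inhibition above a per-campaign cutoff, the mean inhibition of all tested compounds plus 3 SD, cut at about 27% in these data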
Large screens that a line does not name were inactive. Most compounds without a hit are left out; they make up all but 1.9% or so of the library.

O=[N+]([O-])c1cccc(-c2cc3cccc[n+]3cc2-c2cccc([N+](=O)[O-])c2)c1	none
O=[N+]([O-])c1cccc2c(N3CCCC3)ccnc12	none
CCc1ccc(NC(=O)CCn2nc(C)c(S(=O)(=O)N3CCCCC3)c2C)cc1	none (no result: Ba/F3 V617F tox, APP 5UTR inh, BaF3 tox)
CCCCCCCCCCCCOC(=O)C[N+](C)(C)C	none (no result: APP 5UTR inh)
O=C(CC1C(=O)NCCN1Cc1ccccc1C(F)(F)F)NCCc1ccccn1 (stereo not given)	BaF3 tox 80.0
CCOC(=O)N1CCN(c2c(NCc3cccs3)c(=O)c2=O)CC1	none
COc1cc(NC(=O)Cn2c([N+](=O)[O-])cnc2C)c(OC)cc1Cl	none (no result: Ba/F3 V617F tox, APP 5UTR inh, BaF3 tox)
COc1cc(CSc2nnnn2-c2ccc(C)cc2)cc(OC)c1OC	Ba/F3 V617F tox 35, BaF3 tox 53
Oc1ccc(Nc2nc(N3CCCC3)c3ccccc3n2)cc1	Ba/F3 V617F tox 48.2, BaF3 tox 60.6
COc1ccc(N2C(N)=NC(N)=NC23CCCC3)cc1	Ba/F3 V617F tox 57, BaF3 tox 64
CN1/C(=C\C=C2/SC(=S)NC2=O)C(C)(C)c2ccccc21	Ba/F3 V617F tox 65, BaF3 tox 81
O=C(CN1CCN(S(=O)(=O)c2ccc(F)cc2)CC1)Nc1ccc(F)cc1F	none (no result: Ba/F3 V617F tox, APP 5UTR inh, BaF3 tox)
Cc1ccccc1NNC(N)=S	none
Cc1ccc(N/C(N)=N/c2nc3c(c(=O)[nH]2)CCCC3)c(C)c1	none
Cc1ccc(-n2nc(C)c3c2OC(N)=C(C#N)C3c2ccccc2F)cc1 (stereo not given)	APP 5UTR inh 47
Cc1cc(NC(=O)CSc2nc3c(C)ccc(C)c3cc2C#N)no1	none (no result: Ba/F3 V617F tox, APP 5UTR inh, BaF3 tox)
CCC(C)[C@H](NC(=O)Nc1ccc(C)cc1C)C(=O)O (stereo not given in full)	none (no result: APP 5UTR inh)
CCC(=O)OCCNc1cc(Sc2nccn2C)c2nonc2c1[N+](=O)[O-]	APP 5UTR inh 60
CCOC(=O)c1c(-c2ccccc2)oc2cc(CN(C)C)c(O)c(CN(C)C)c12	APP 5UTR inh 53
c1ccc2c(c1)OCC(CNc1ncnc3sccc13)O2 (stereo not given)	Ba/F3 V617F tox 60, BaF3 tox 62
CCC1=[N+](C)c2cccc3cccc(c23)N1C	Ba/F3 V617F tox 36.8, BaF3 tox 40.7
CC(=NCCc1c(C)[nH]c2ccc(C)cc12)C1=C(O)CC(c2ccccc2)CC1=O (stereo not given)	APP 5UTR inh 88
O=C(CCN1C(=O)/C(=C\c2cccs2)SC1=S)NC1=NCCS1	none
Cc1cc(NC(=O)CSc2nnc(-c3ccc(O)cc3)o2)no1	none (no result: APP 5UTR inh)
NNc1nc2sc3c(c2c(=O)n1Cc1ccccc1)CCC3	Ba/F3 V617F tox 47, BaF3 tox 34 (no result: APP 5UTR inh)
CCc1nnc(NC(=O)C2Cc3ccccc3CN2S(=O)(=O)c2c(C)c(C)cc(C)c2C)s1 (stereo not given)	none
CCc1nn(C(C)C(=O)N2CC(C)CC(C)C2)c(=O)c2cc3occc3n12 (stereo not given)	none (no result: Ba/F3 V617F tox, APP 5UTR inh, BaF3 tox)
CCOC(=O)COc1ccc(S(=O)(=O)Nc2cccc(SC)c2)cc1	APP 5UTR inh 69
CCOc1ccccc1N/C(=N/c1nc(C)cc(C)n1)NC(=O)Nc1ccc(Cl)c(Cl)c1	none
COc1ccc(CNC(=O)COC(=O)CCOc2ccccc2)cc1	none
Cn1cc(CN2CCN(c3ncccn3)CC2)c(-c2cccc(Cl)c2)n1	none
CCOC(=O)N1CCN(c2c(NCc3ccc(Cl)cc3)c(=O)c2=O)CC1	Ba/F3 V617F tox 35.0, BaF3 tox 69.1
CCOc1ccc(N2CC(=O)N(c3ccc(OCC)cc3)CC2=O)cc1	BaF3 tox 93
N=c1ccn(Cc2ccc(Cl)c(Cl)c2)cc1	Ba/F3 V617F tox 89, BaF3 tox 75
Fc1ccc(CN2CCCCCCC2)cc1	none
O=C(NCCc1ccco1)C(=O)NCC1OCCCN1S(=O)(=O)c1ccc(F)cc1 (stereo not given)	none (no result: Ba/F3 V617F tox, APP 5UTR inh, BaF3 tox)
CC(=O)OCCCNc1cc(Sc2ccc(Cl)cc2)c2nonc2c1[N+](=O)[O-]	APP 5UTR inh 51
CCC(C)[C@H](NC(=O)NC(C)C)C(=O)O (stereo not given in full)	BaF3 tox 91.8
COc1ccc(N(C(=O)CCl)C(C(=O)NCCc2ccccc2)c2cccs2)cc1 (stereo not given)	Ba/F3 V617F tox 102, IEC-6 tox 41, BaF3 tox 30
Cc1ccc(NS(=O)(=O)c2ccc(C(=O)N3CCN(c4ncccn4)CC3)cc2)cc1	BaF3 tox 28
Cc1cccc(C(=O)NNC(=S)NC(=O)c2cccs2)c1	none (no result: Ba/F3 V617F tox, APP 5UTR inh, BaF3 tox)
COc1ccc(Cn2c(-c3ccc(Br)cc3)c[n+]3ccccc23)cc1	Ba/F3 V617F tox 72, BaF3 tox 64
CCCC(c1nnnn1CC1CCCO1)N1CCN(c2cc(Cl)ccc2C)CC1 (stereo not given)	BaF3 tox 30.7
N=c1ccn(Cc2ccc(Cl)cc2)cc1	Ba/F3 V617F tox 92, BaF3 tox 68
O=C(O)c1cccc(Cn2c(Cl)c(/C=N/NC(=O)c3ccco3)sc2=O)c1	none (no result: Ba/F3 V617F tox, APP 5UTR inh, BaF3 tox)
CC(=O)c1cccc(S(=O)(=O)NCCC(=O)O)c1	BaF3 tox 34
CCc1cn([C@H]2C[C@H](O)[C@@H](CO)O2)c(=O)[nH]c1=O	none
CCCCCCCNC1=CC(=O)CC(c2ccccc2)C1 (stereo not given)	Ba/F3 V617F tox 28, BaF3 tox 36
O=C(CSc1nc2sccc2c(=O)[nH]1)N1CCN(c2ccccc2)CC1	none (no result: Ba/F3 V617F tox, APP 5UTR inh, BaF3 tox)
Cc1ccc(O)c(/C=N/NC(=O)c2[nH]ncc2Br)c1	none
Cc1ccc(Cl)cc1N1CCN(C(CC(C)C)c2nnnn2CC2CCCO2)CC1 (stereo not given)	none
Cc1ccc(C(C)C)c(OCc2nn(CC(=O)c3ccc(OC(F)F)cc3)c3[n+]2CCCCC3)c1	Ba/F3 V617F tox 49, BaF3 tox 30
C=CCC1(C#N)C(SC)=NC2=C(C(=O)CC(C)(C)C2)C1c1ccc(Br)cc1 (stereo not given)	none
Cc1ccccc1-n1cnc2cc(NCc3cccs3)ccc21	none
CS(=O)(=O)Nc1ccc(S(=O)(=O)N2CCCC2)cc1	BaF3 tox 89.8
CCc1nc(Nc2ccncc2)c2oc3ccccc3c2n1	BaF3 tox 29
COc1ccc(OC)c(Nc2nc(NCCCN(C)C)nc(N)c2[N+](=O)[O-])c1	Ba/F3 V617F tox 58, BaF3 tox 50 (no result: APP 5UTR inh)
CCc1ccc(-c2nc(CSCC(=O)NCc3ccco3)c(C)o2)cc1	APP 5UTR inh 47
O=C(CC1C(=O)NCCN1Cc1c(F)cccc1Cl)NCCc1ccccn1 (stereo not given)	none
Cc1csc(NC(=O)CCNS(=O)(=O)c2ccc3c(c2)c(=O)n(C)c(=O)n3C)n1	BaF3 tox 94
C=C(C)CNC(=O)c1ccc(OC2CCN(S(=O)(=O)N(C)C)CC2)cc1	none
COc1ccc(CCNC(=O)C2CCCN(S(=O)(=O)c3cc(C)ccc3OC)C2)cc1OC (stereo not given)	none (no result: Ba/F3 V617F tox, APP 5UTR inh, BaF3 tox)
